Assay outcomes from PubChem.
This is a sample that favours compounds with a hit; in the whole collection about 22% have one here.
Pf growth 48h = inhibits P. falciparum growth in the first generation, 48 h; 5.9% of 310,000 active; P. falciparum luciferase growth in erythrocytes, 48 h; Potency, µM (titrated, usually from 28.7 µM), usual class: inhibitors
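Erythrocytes infected with P. falciparum carrying an integrated firefly luciferase reporter (2% hematocrit, 0.1% parasitemia final) were exposed to compounds in RPMI 1640 with 0.5% Albumax at 37 C, 5% CO2. Growth inhibition was scored as reduced luminescence.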
Shiga inhibitor = blocks Shiga toxin action in Vero cells. Vero cells, Shiga toxin protein synthesis inhibition reporter. AID 2315. inhibition, % at 38.7 µM. 9.2% of 290,000 active; in the data active means inhibition mostly above about 28%, no sharp cut-off; inactive means mostly below about 43%
Pf growth 96h = P. falciparum growth inhibition at 96 hour, primary screen for plastid delayed-death inhibitors. P. falciparum luciferase reporter growth, 96 h. Potency, µM (highest dose often 28.7 µM), hits mostly inhibitors. 6.9% of 320,000 active. AID 504834
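Luminescence readout: decreased luciferase signal marks inhibited growth of reporter-expressing P. falciparum in infected red cells (2% hematocrit, 0.05% parasitemia final), exposed to compound two generations (96 h, 37 C, 5% CO2).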
LmPK inh = inhibitors of Leishmania mexicana pyruvate kinase; Potency, µM (series often up to 57.5 µM), usual class: inhibitors; purified LmPK, Kinase-Glo ATP luminescence, 1 h; 0.37% of 290,000 active; Q27686; AID 1721
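In 50 mM imidazole pH 7.2 with 7 mM MgCl2, LmPK (0.1 nM) turned over PEP (0.5 mM) and ADP (0.1 mM) for 1 h at room temperature. Luciferase read-out of ATP.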
CHX counter = counter-screen hit for Shiga toxin inhibitors, cycloheximide; 12% of 300,000 active; cell reporter, cycloheximide protein synthesis inhibition counterscreen; AID 2314; max response, %; in the data active means max response mostly above about 13%, no sharp cut-off; inactive means mostly below about 14%; further: read at 38.3 µM for the half of the compounds with a filed dose
Numbers stand for hits; n = inactive; u = inconclusive; x = not tested or not shown. Unless noted, the call rests on the fitted dose curve; in most records, active means well fitted inhibition curve with a large enough effect; inconclusive means small, poorly fitted or top-dose-only effect, or another doubt; inactive means no such curve, though single readings can be large or run the other way.

SMILES | Pf growth 48h | Shiga inhibitor | Pf growth 96h | LmPK inh | CHX counter
CCOc1cccc(-c2c(C(=O)N/N=C/c3cccs3)nnn2-c2nonc2N)c1 | n | n | u | n | n
N#Cc1c(Cl)nsc1NN | n | 70 | n | u | 29
CC(C)Sc1nnc(-c2c[nH]c3ccccc23)n1C | x | 121 | n | n | 50
Cn1c(CNC(=O)c2ccco2)nnc1SCCOc1ccccc1 | n | n | n | n | n
O=C(CSc1ccccn1)Nc1ccc(Br)cn1 | n | n | n | n | 21
O=C(CCBr)Nc1cccc2cccnc12 | x | n | x | x | n
CCOc1ccccc1-c1cc(C(=O)N/N=C/c2ccc3c(c2)OCO3)c2ccccc2n1 | 2.3µM | n | x | n | n
CN1CCN(c2ccc(Cl)cc2NS(=O)(=O)c2ccccc2Cl)CC1 | u | n | u | n | n
CCCn1nc(C(=O)N(C)CC(=O)Nc2ccc(OCC)c(OCC)c2)c2ccccc2c1=O | n | x | n | x | x
COc1ccc(NC(=O)CN2CCc3ccccc3C2)c([N+](=O)[O-])c1 | n | n | n | n | n
